# A number with no mark means an inactive call.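 Rule for the calls: active = RAM network inhibition above 8.4% in each of two replicates, 3 SD over the compound average; inconclusive = above 8.4% inhibition in only one replicate; inactive = 8.4% inhibition or less in each replicate.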
# Assay: RAM signaling pathway blockade in yeast – S. cerevisiae, Pdr1DBD-CYC8 efflux-inhibited sensitized strain, primary screen (AID 1298);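 note: 0% = DMSO untreated cells without growth and 100% = 10 µM 1-NA-PP1 full growth; higher means more yeast growth rescued from 5-FOA killing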
# Settings: S. cerevisiae cbk1-as DSE1-URA3 strain, 5-FOA growth OD615, 2 d; at 50 µM; hits give high values
row,SMILES,RAM network inhibition [%]
1,O=S(=O)(Cc1ccccc1)N1CCn2c(nc3ccccc32)C1,4.75
2,Cc1noc(C(=O)NCc2ccco2)c1Cl,2.4
3,Cc1cc(=O)[nH]c(SCc2cc(Cl)ccc2OC(F)F)n1,5.32
4,COc1cccc(C2CC(c3ccccc3OC)n3nc(N)nc3N2)c1 (stereo unspecified),1.98
5,O=C1c2ccccc2C(=O)N1CCc1nc2ccccc2c(=O)n1Cc1ccco1,1.59
6,CCN(CC(=O)NCc1ccc(F)cc1)C(=O)C1CCN(C(=O)Nc2ccccc2)CC1,0.37
7,COCCn1c(SCCN2CCOCC2)nc2c1c(=O)[nH]c(=O)n2C,5.47
8,Cc1ccc(C(=O)NCCn2cc(SCC(=O)Nc3cc(C)on3)c3ccccc32)cc1,0.42
9,COC(=O)C1CCCN1C(C(=O)NC1CCCCC1)c1ccc(Cl)cc1 (stereo unspecified),2.27
10,CC(=O)c1ccc(OCCCC(=O)NCC(c2ccco2)N(C)C)cc1 (stereo unspecified),1.98
11,CCOc1ccc(NC2c3ccccc3C(=O)N2c2ccc(Cl)cn2)cc1 (stereo unspecified),3.42
12,O=C(c1ccco1)N1CCN=C1SCc1cccc(Cl)c1,0.26
13,Cc1nn(C(=O)CN2C(=O)c3ccccc3C2=O)c(C)c1Br,4.29
14,CCOC(=O)CNc1c(N2CCN(c3ccccn3)CC2)c(=O)c1=O,-0.36
15,CCOC(=O)c1[nH]c(=O)[nH]c1CSc1nc(C)cc(C)n1,5.37
16,Cc1ccc(NC(=O)CSc2nnc(Cc3cccn3C)n2-c2ccc(F)cc2)c(C)c1,2.03

# From PubChem BioAssay
